Results filed as inconclusive are left out. Activity calls are given as the source filed them. The call rests on the fitted dose curve; in most records, active means well fitted curve in the direction sought with a large enough effect; inconclusive means small, poorly fitted or top-dose-only effect, or another doubt; inactive means no such curve, though single readings can be large; an effect the other way counts as inactive or inconclusive.
Molecular target: Cytochrome P450 2D6 (Homo sapiens) (UniProt P10635)
Sequence (P10635 whole entry, looked up): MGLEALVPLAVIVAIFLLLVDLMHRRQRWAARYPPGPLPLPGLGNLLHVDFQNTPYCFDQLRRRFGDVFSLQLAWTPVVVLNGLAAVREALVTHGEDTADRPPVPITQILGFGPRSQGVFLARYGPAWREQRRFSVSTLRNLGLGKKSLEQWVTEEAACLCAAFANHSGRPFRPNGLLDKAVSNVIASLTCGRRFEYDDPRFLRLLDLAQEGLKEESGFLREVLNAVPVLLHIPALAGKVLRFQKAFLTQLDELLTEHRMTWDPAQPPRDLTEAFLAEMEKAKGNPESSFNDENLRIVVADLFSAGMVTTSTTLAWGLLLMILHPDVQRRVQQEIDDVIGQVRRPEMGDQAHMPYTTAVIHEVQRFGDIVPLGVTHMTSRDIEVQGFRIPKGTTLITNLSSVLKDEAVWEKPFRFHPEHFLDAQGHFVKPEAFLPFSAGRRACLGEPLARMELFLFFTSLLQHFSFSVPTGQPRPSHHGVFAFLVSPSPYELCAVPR
Assay: qHTS Assay for Inhibitors and Substrates of Cytochrome P450 2D6 (AID 891); further: nearly all actives have a fitted effect of over 60% in size; further: potency means the concentration at half of the fitted maximal effect;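 on activity change, negative = inhibition: luciferin methyl ether substrate demethylated by CYP2D6 with NADPH regeneration; on the % scale 0 is the no-effect control and ±100 the full control effect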
Settings: recombinant CYP2D6, luciferin-ME EGE luminescence; series mostly up to 11.4 µM; activity change, negative = inhibition: at the top concentration
In short: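 Luminescent read-out of luciferin formed by 5 nM human CYP2D6 demethylating 30 uM Luciferin-ME EGE (Km level) over 60 min at room temperature after NADPH regeneration addition. Data normalized to full inhibition by 1.43 uM quinidine.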

Row | Compound | activity change, negative = inhibition | Potency
1 | CCOC(=O)CCN1C(=O)[C@H]2[C@@H]3[C@H](O)[C@H](O)CC(=O)[C@H]3CC[C@H]2C1=O | 24.8% (inactive) | 
2 | C[C@@H](c1ccccc1)N1C(=O)[C@H]2[C@@H]3[C@H](O)C=CC(=O)[C@H]3CC[C@H]2C1=O | 30.6% (inactive) | 
3 | COC(=O)C/C=C\[C@@H](C)[C@@H](/C=N\O[C@@H](C)CN1CCCc2nc(C)c(C)cc21)NS(=O)(=O)c1ccc(C)cc1 |  | 3.16 µM (active)

Molecular target: Cytochrome P450 2C19 (Homo sapiens) (UniProt P33261)
Sequence (P33261 whole entry, looked up): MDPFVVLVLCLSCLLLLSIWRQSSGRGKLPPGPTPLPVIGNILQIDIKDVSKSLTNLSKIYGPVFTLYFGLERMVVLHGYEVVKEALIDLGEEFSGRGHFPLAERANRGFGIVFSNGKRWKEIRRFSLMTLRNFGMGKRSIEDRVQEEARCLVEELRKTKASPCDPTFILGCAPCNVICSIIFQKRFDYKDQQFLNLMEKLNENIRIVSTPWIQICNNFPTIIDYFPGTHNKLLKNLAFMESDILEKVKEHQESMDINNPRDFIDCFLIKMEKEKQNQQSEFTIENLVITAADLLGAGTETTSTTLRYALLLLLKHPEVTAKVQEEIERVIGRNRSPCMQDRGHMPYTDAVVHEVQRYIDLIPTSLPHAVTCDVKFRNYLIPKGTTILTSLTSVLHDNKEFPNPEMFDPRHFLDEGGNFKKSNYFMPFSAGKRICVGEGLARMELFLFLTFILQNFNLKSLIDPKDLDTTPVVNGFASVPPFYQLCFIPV
Assay: qHTS Assay for Inhibitors and Substrates of Cytochrome P450 2C19 (AID 899); further: nearly all actives have a fitted effect of over 60% in size; further: potency means the concentration at half of the fitted maximal effect; on activity, negative = inhibition: on the % scale 0 is the no-effect control and ±100 the full control effect
Settings: recombinant CYP2C19, luciferin-H EGE luminescence; series mostly up to 11.4 µM; activity, negative = inhibition: at the top concentration
In short: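 Luminescent read-out of luciferin formed from Luciferin-H EGE (10uM, equal to KM). Enzyme 5nM in 50mM KPO4; compound added, 10 min at 37C, then NADPH regenerating system for 60 min at 37C. Full inhibition defined by 57uM ketoconazole.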

Row | Compound | activity, negative = inhibition | Potency
4 | CC(=O)OC[C@@H]1O[C@H](C/C=N\O[C@@H](C)c2cn([C@H]3COC[C@H]3O)nn2)C=C[C@@H]1OC(C)=O | 69.6% (inactive) | 
5 | CO[C@@H]1COC(=O)[C@H]2CCCN2C(=O)C/C=C\[C@@H](C)[C@H](OC)COC(=O)[C@H]2CCCN2C(=O)C/C=C\[C@H]1C | 67.2% (inactive) | 
6 | O=C1C[C@H](c2ccccc2)[C@@H](c2ccc(Br)cc2)O1 |  | 398 nM (active)
7 | CCN1C(=O)[C@@H]2[C@H]3C(=CC[C@@H]2C1=O)C1(OCCCO1)[C@H]1O[C@@H]1[C@H]3O |  | 1580 nM (active)
8 | CO[C@@H]1COC(=O)[C@H]2CCCN2C(=O)[C@@H](C)COC(=O)CCC[C@H]1C | 48% (inactive) | 
9 | CO[C@@H]1COC(=O)[C@@H](CCSC)NC(=O)C/C=C\[C@@H](C)COC(=O)[C@H](C)NC(=O)C/C=C\[C@H]1C | 62.1% (inactive) | 
10 | CC(C)=CCC/C(C)=C/CO/N=C1/C[C@@H](O)[C@@H](O)[C@@H]2[C@@H]3C(=O)N(Cc4ccccc4)C(=O)[C@H]3CC[C@@H]12 | 62.5% (inactive) | 
11 | C[C@@H]1/C=C\CC(=O)OC[C@H](C)C(=O)N[C@@H](C)C(=O)OC1 | 64% (inactive) | 
12 | CC(=O)OC[C@@H]1O[C@@H](O/N=C2/C[C@@H](O)[C@@H](O)[C@@H]3[C@@H]4C(=O)N(C(C)(C)C)C(=O)[C@H]4CC[C@H]23)[C@H](OC(C)=O)[C@H](OC(C)=O)[C@@H]1OC(C)=O | 45.6% (inactive) | 
13 | C[C@H]1COC(=O)[C@H]2CCCN2C(=O)[C@@H](C)COC(=O)[C@H](Cc2ccccc2)NC1=O | 54.5% (inactive) | 
14 | Cc1ccc(S(=O)(=O)N[C@H]2COC(=O)C/C=C\[C@@H](C)[C@H](NS(=O)(=O)c3ccc(C)cc3)COC(=O)[C@H](C)NC(=O)C/C=C\[C@H]2C)cc1 | 50.6% (inactive) | 
15 | COC(=O)[C@H](Cc1ccccc1)NC(=O)[C@@H](C)CO |  | 1260 nM (active)
16 | C=CC1=C[C@@H](O)C2OC2C12OCCCO2 (some centres not stated) | 33.8% (inactive) | 
17 | CCOC(=O)CCN1C(=O)[C@H]2[C@@H]3[C@H](O)[C@H](O)CC(=O)[C@H]3CC[C@H]2C1=O | 60.3% (inactive) | 
18 | COc1ccc(O[C@H]2C=C[C@@H](c3ccccc3)O[C@@H]2CO/N=C(\C)CCN2CCc3nc(-c4ccccc4)c(-c4ccccc4)cc3C2)cc1 |  | 251 nM (active)
19 | C#CCCCO/N=C1/C[C@@H](O)[C@@H](O)[C@@H]2[C@@H]3C(=O)N(Cc4ccccc4)C(=O)[C@H]3CC[C@@H]12 | 46.4% (inactive) | 
20 | CC(C)=NO[C@@H](C)c1cn([C@@H]2COC[C@@H]2O)nn1 | 47.6% (inactive) | 
21 | C[C@@H](c1ccccc1)N1C(=O)[C@H]2[C@@H]3[C@H](O)C=CC(=O)[C@H]3CC[C@H]2C1=O | 22.4% (inactive) | 
22 | COC(=O)C/C=C\[C@@H](C)[C@@H](/C=N\O[C@@H](C)c1cn([C@H]2COC[C@H]2O)nn1)OC | 50.1% (inactive) | 
23 | O=C1[C@H]2[C@H]3[C@H](O)[C@H](O)C/C(=N/OCc4ccccc4)[C@H]3CC[C@@H]2C(=O)N1C[C@@H]1CCCO1 | 50.6% (inactive) | 
24 | COC(=O)[C@@H]1CC[C@H](C)[C@@H](c2ccc(C)cc2)N1C(=O)c1ccc(/C=N\OC[C@@H]2O[C@H](c3ccccc3)C=C[C@@H]2Oc2ccc(OC)cc2)cc1 |  | 50.1 nM (active)
25 | CO[C@@H]1COC(=O)[C@H](C)NC(=O)C/C=C\[C@@H](C)[C@@H](NS(=O)(=O)c2ccc(C)cc2)COC(=O)C/C=C\[C@@H]1C | 71% (inactive) | 
26 | CO[C@@H]1COC(=O)[C@H](Cc2ccccc2)NC(=O)C/C=C\[C@@H](C)[C@H](OC)COC(=O)[C@@H](C)NC(=O)C/C=C\[C@H]1C | 51.2% (inactive) | 
27 | O=C1[C@H]2[C@H]3[C@H](O)[C@H](O)C/C(=N/OC[C@@H](O)COCc4ccco4)[C@@H]3CC[C@@H]2C(=O)N1C[C@@H]1CCCO1 | 13.1% (inactive) | 
28 | CO/N=C\[C@@H](NS(=O)(=O)c1ccc(C)cc1)[C@H](C)/C=C\CC(=O)OC |  | 3160 nM (active)

System: not listed separately
Assay: Confirmation and Secondary Assay for Modulators of Hemoglobin Beta Chain Splicing at IVS2 654 locus (AID 910);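 further: HeLa cells stably carrying EGFP split by mutant beta-globin IVS2-654 intron; % of control where 0% means no effect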
Settings: HeLa EGFP-654 splicing reporter, GFP fluorescence, 48 h; series mostly up to 46.1 µM; activation (splicing correction): at the top concentration
In short: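 HeLa cells stably expressing EGFP interrupted by β-globin IVS2-654 intron, seeded overnight in Opti-MEM/2% FCS, then treated 2 days at 37 °C. Restored splicing read as total peak GFP intensity per well by laser scanning cytometry (488 nm excitation, 500–520 nm emission); 500 nM antisense PNA as control.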

Row | Compound | activation (splicing correction)
29 | COC(=O)C1C(O)CC[C@H]2CN3CCc4c([nH]c5ccccc45)C3C[C@H]12 (some centres not stated) | -1.68% [at 38.3 µM] (inactive)
30 | CC(C)CC1C(=O)N2CCCC2C2(O)O[C@@](NC(=O)C3C=C4c5cccc6[nH]c(Br)c(c56)CC4N(C)C3)(C(C)C)C(=O)N12 (some centres not stated) | -8.85% (inactive)
31 | CC1CC[C@@]2(C(=O)O)CC[C@]3(C)C(=CCC4[C@@]5(C)CCC(O)C(C)(C)C5CC[C@@]43C)C2C1C (some centres not stated) | -1.02% [at 38.3 µM] (inactive)
32 | CC(=O)[C@]1(O)CCC2C3CC(C)C4=CC(=O)C=CC4(C)[C@@]3(F)C(O)C[C@]21C (some centres not stated) | -1.29% (inactive)
33 | CNC(C)C1CC[C@H](N)[C@@H](OC2C(N)C[C@H](N)[C@@H](OC3OC[C@](C)(O)C(NC)[C@H]3O)C2O)O1 (some centres not stated) | 3.34% (inactive)
34 | Nc1ncn(C2OC(CO)C(O)C2O)c(=O)n1 (configuration not stated) | -5.89% (inactive)
35 | COc1cc2c(c(OC)c1OC)-c1ccc(OC)c(=O)cc1C(NC(C)=O)CC2 (configuration not stated) | -7.01% (inactive)
36 | C=C1c2c(Cl)ccc(O)c2C(O)=C2C(=O)[C@]3(O)C(O)=C(C(N)=O)C(=O)C(N(C)C)C3C(O)C12 (some centres not stated) | -7.93% (inactive)
37 | CCOC(=O)C1=C[C@@]2(CC)CCCN3CCc4c(n1c1ccccc41)C32 (some centres not stated) | 3.6% (inactive)
38 | CC(CCC(=O)O)C1CCC2C3CC[C@H]4CC(O)CC[C@@]4(C)C3CC[C@@]12C (some centres not stated) | -6.74% (inactive)
39 | CC(=O)N1CCN(c2ccc(OCC3CO[C@@](Cn4ccnc4)(c4ccc(Cl)cc4Cl)O3)cc2)CC1 (some centres not stated) | -4.91% (inactive)
40 | CN1C[C@H](C(=O)N[C@@]2(C)O[C@@]3(O)C4CCCN4C(=O)C(Cc4ccccc4)N3C2=O)C[C@H]2c3cccc4[nH]cc(c34)C[C@H]21 (some centres not stated) | 1.71% (inactive)
41 | COc1cc2c(cc1OC)C1C(=O)c3c(O)cc4c(c3OC1CO2)C=CC(C)(C)O4 (configuration not stated) | -7.82% (inactive)
42 | CC1CC2C3CC(F)C4=CC(=O)C=C[C@@]4(C)[C@@]3(F)C(O)C[C@]2(C)[C@]1(O)C(=O)COC(=O)C(C)(C)C (some centres not stated) | -1.46% (inactive)

— PubChem BioAssay (NCATS)
